# Calls of active or inactive are those of the source. Calls come from the whole dose curve; as a rule, active = well fitted activation curve with a large enough effect; inconclusive = small, poorly fitted or top-dose-only effect; inactive = flat fitted curve, though single readings scatter.
# Assay: Cellular Toxicity (caspase-3) N2a (AID 665);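 note: compound exposure lasted 16 h at 37 °C before readout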
# Settings: N2a cells, luminescence, normalized: DMSO 0%, 10 µM staurosporine 100%; series mostly up to 92.2 µM; caspase-3 activation: at the top concentration
# Source text: NIH Chemical Genomics Center [NCGC]
# NIH Molecular Libraries Screening Centers Network [MLSCN]
# National Institutes of Environmental Health Sciences [NIEHS]
# National Toxicology Program [NTP]
# We have developed a 1536-well cell-based assay for quantitative high throughput screening (qHTS) against a number of cell lines to determine in vitro caspase 3/7 activity of small molecules. This particular assay uses the N2a cell line which is derived from mouse neuroblastoma.
# NCGC Assay Protocol Summary:
# The Caspase-Glo 3/7 assay (Promega) is a homogeneous method to measure caspase-3 and caspase-7 activities in cultured cells. The quantitation of caspase 3/7 activity is based on the cleavage of a peptide-aminoluciferin substrate. After caspase cleaves the substrate the free aminoluciferin is liberated and serves as the substrate of luciferase, which generates the light. The luminescent signal is proportional to the amount of caspase 3/7 activity present.
# Using the Caspase-Glo 3/7 assay, the amount of caspase 3/7 activity was measured in the N2a cells with complete culture medium following compound treatment for 16 hours. The assay was performed in opaque white 1536-well plates. In the screen, staurosporine and doxorubicin were used as positive controls. Library compounds were measured for their ability to cause the activation of caspase 3/7 in the cell line, as reflected by an increase in luminescence signal, in a concentration-dependent manner. Data were normalized to the controls for basal activity (DMSO only) and 100% stimulation (10 uM staurosporine). AC50 values were determined from concentration-response data modeled with the standard Hill equation.
# qHTS protocol for caspase 3/7 assay in mouse N2a cell line
# [Step] [Parameter] [Value] [Description]
# 1. Reagent; 5 uL; 1500 mouse N2a cells/well
# 2. Time; 5 hr; 37 °C incubation
# 4. Controls; 23 nL; doxorubicin 7 pM to 100 uM & staurosporine 1.4 pM to 20 uM
# 5. Time; 16 hr; 37 °C incubation
# 6. Reagent; 5 uL; Caspase-Glo 3/7 reagent
# 7. Time; 1 hr; Room Temperature
# 8. Detection; Luminescence; Viewlux plate reader
# Keywords: caspase 3/7, apoptosis, mouse N2a cell line, luminescence, NTPHTS, NTPHTS_NCGC, NIEHS, EPA, DSSTox, MLSMR, MLSCN, NIH Roadmap, qHTS, NCGC
Structure (SMILES),outcome,caspase-3 activation
C[C@]12CCC(=O)C=C1CC[C@@H]1[C@@H]2CC[C@]2(C)C(=O)CC[C@@H]12,inactive,–
Nc1ccccc1C(=O)O,–,-1.71% (inactive)
COP(=S)(OC)Oc1ccc(SC)c(C)c1,–,-3.74% (inactive)
C[C@]12CCC(=O)C=C1CC[C@@H]1[C@@H]2CC[C@@]2(C)[C@H]1CC[C@]2(C)O,–,7.42% (inactive)
CN1C[C@H](C(=O)N[C@]2(C)O[C@@]3(O)[C@@H]4CCCN4C(=O)[C@H](Cc4ccccc4)N3C2=O)C=C2c3cccc4[nH]cc(c34)C[C@H]21,–,-7.12% (inactive)
C[C@]1(O)CC[C@H]2[C@@H]3CCC4=CC(=O)CC[C@]4(C)[C@@]3(F)[C@@H](O)C[C@@]21C,–,-3.6% (inactive)
CCOC(=O)CC(SP(=S)(OC)OC)C(=O)OCC (centres undefined),–,3.03% (inactive)
O=C(O)CCCc1ccc(N(CCCl)CCCl)cc1,–,5.86% (inactive)
CC(C)NC(C)C,–,-1.28% (inactive)
Clc1ccc(C(c2ccc(Cl)cc2)C(Cl)(Cl)Cl)cc1,–,15.3% (inactive)
NCCc1ccc(O)cc1,–,3.92% (inactive)
Nc1ccccc1,–,-4.57% (inactive)
Oc1ccc(Cl)cc1,–,1.62% (inactive)
COc1cc(OC)c(OC)cc1C=O,–,-1.35% (inactive)
COC(=O)C(c1ccccc1)C1CCCCN1 (centres undefined),–,-1.95% (inactive)
CCC(C)(C)c1ccc(O)cc1,–,-2.19% (inactive)
CC(C)c1cccc(C(C)C)c1O,–,2.62% (inactive)
CCCC(C)(COC(N)=O)COC(N)=O,–,-0.708% (inactive)
O=P1(N(CCCl)CCCl)NCCCO1 (centres undefined),–,-2.9% (inactive)

# Source: PubChem BioAssay (NCATS)
